# PubChem BioAssay AID504909 (Southern Research Specialized Biocontainment Screening …, 2011)
# Entries with a potency or affinity are not part of this list. A number with no mark means an inactive call. How the calls were made is not given here.
# Assay: Vero cell cytotoxicity, dose response, cytotoxicity control for M. tuberculosis growth inhibitor project, Vero cells, purified and synthesized compounds, set 5 (AID 504909)
# Conditions: series mostly up to 100 µM; viability: at the top concentration
row,Compound,viability [%]
1,COc1ccc(NC(=O)CSc2nc3ccccc3c(=O)[nH]2)cc1,89.5
2,CCC(Sc1nc2c(c(=O)[nH]1)CCC2)C(=O)Nc1cccc(OC)c1 (configuration not stated),90.8
3,Nc1cc(=O)[nH]c(SCC(=O)NC2CCCCC2)n1,89.7
4,COc1c(N2CCNC(C)C2)c(F)cc2c(=O)c(C(=O)O)cn(C3CC3)c12 (configuration not stated),108
5,CC[N+](C)(CC)CCCCOc1ccc2c(c1)C(=O)c1cc(OCCCC[N+](C)(CC)CC)ccc1-2,90.1
6,COC(=O)C(C)Oc1ccc(Cc2ncc(C(F)(F)F)cc2Cl)cc1 (configuration not stated),85.8
7,Cc1nc(SCC(=O)NCCC(C)C)[nH]c(=O)c1C,93.5
8,CC[C@@H](CO)NCCN[C@@H](CC)CO,108
9,NC[C@H]1O[C@H](O[C@H]2[C@H](O)[C@@H](O[C@H]3O[C@H](CO)[C@@H](O)[C@H](N)[C@H]3O)[C@H](N)C[C@@H]2N)[C@H](O)[C@@H](O)[C@@H]1O,110
10,CCOC1OC(=O)C(Cl)=C1Nc1ccccc1C (configuration not stated),103
11,CC(Sc1nc2ccccc2c(=O)[nH]1)C(=O)NC1CCCCC1 (configuration not stated),99.7
12,O=C(CSc1nccc(=O)[nH]1)NC1CCCCC1,94.8
13,CCSc1nc(C)c(C)c(=O)[nH]1,100
14,CC(C)NC(=O)CSc1nc2ccccc2c(=O)[nH]1,93.3
15,CNC(=O)CSc1nc2ccccc2c(=O)[nH]1,92.2
16,Nc1c(C(=O)NC2CCCCC2)nsc1C(=O)OCC(=O)NC1CCCCC1,102
17,CC1CCN(C(=O)C2CCN(c3nnc(-n4cccc4)s3)CC2)CC1,94.8
18,CCOC(=O)CSc1nc(C)c(C)c(=O)[nH]1,98.6
19,Cc1cc(=O)[nH]c(SCC(=O)NC2CCCCC2)n1,100
20,Cc1[nH]c(=S)[nH]c(=O)c1C,98.1
21,NNC(=O)c1ccncc1,107
22,Cc1nc(SCC(N)=O)[nH]c(=O)c1C,102
23,Cc1nc(SCC(=O)NC2CCCCC2)[nH]c(=O)c1C,91.7
24,CCC(Sc1nc2ccccc2c(=O)[nH]1)C(=O)Nc1cccc(OC)c1 (configuration not stated),91.9
25,COc1cccc(NC(=O)CSc2nc3c(c(=O)[nH]2)CCC3)c1,93.6
26,COC(=O)c1ccc(CNc2c(N3CCCC3)c(=O)c2=O)cc1,102
27,O=C(CSc1nc2c(c(=O)[nH]1)CCCC2)NC1CCCCC1,82.8
